Measured values published in PubChem BioAssay (NCATS).
Unmarked numbers belong to inactive results. Records with an inconclusive call do not appear. A call without a number means that no potency is given here. Activity calls are given as the source filed them. Unless noted, the call rests on the fitted dose curve; in most records, active means well fitted curve in the direction sought with a large enough effect; inconclusive means small, poorly fitted or top-dose-only effect, or another doubt; inactive means no such curve, though single readings can be large; an effect the other way counts as inactive or inconclusive.

Columns and labels:
[1] = target: Lysosomal acid glucosylceramidase (Homo sapiens) (UniProt P04062); assay: Glucocerebrosidase-p2 (AID 348; in the data active means potency below about 10 µM; further: potency means the concentration at half of the fitted maximal effect); settings: purified GBA, blue fluorogenic substrate, 40 min
Method in brief: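 Normal human glucocerebrosidase (0.2 nM) with blue fluorogenic substrate (80 uM final) in citrate/phosphate pH 5.9 with 10mM sodium taurocholate, 0.01% tween-20; 40 min RT, NaOH/glycine stop; fluorescence Ex 365/Em 440; AC50 from a titration from 0.6 nM upwards.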

[2] = target: Cytochrome P450 1A2 (Homo sapiens) (UniProt P05177); assay: p450-cyp1a2 (AID 410; calls by dose curve; further: potency means the concentration at half of the fitted maximal effect); settings: recombinant CYP1A2, luciferin-ME demethylation, luminescence; series mostly up to 11.4 µM
Method in brief: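 Luminescent demethylation readout: Luciferin-ME (100uM, equal to Km) turned over by 20nM CYP1A2 for 60 min at room temperature after NADPH regeneration addition, following 10 min compound preincubation. Normalization used 57 uM furafylline as full inhibition.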

[3] = target: Mitogen-activated protein kinase 10 (Mus musculus) (UniProt Q61831); assay: JNK3 AlphaScreen Assay (AID 530; active means well fitted curve in either direction with a large enough effect, not every such curve was filed as active;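 further: kinase came from lysate of stimulated human HepG2 cells; signal reports phosphorylation of biotinylated GST-cJun 1-79 at Ser73 with 10 µM ATP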); settings: JNK3 lysate, c-Jun phosphorylation; series mostly up to 11.4 µM
Method in brief: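 qHTS titrations with 15 min compound pre-incubation before adding ATP (10 uM final). Read-out: AlphaScreen of Ser73-phosphorylated biotin-GST-cJun using HepG2 lysate JNK3 activated by IL-1β and TNFα.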

[4] = target: Guanine nucleotide-binding protein G(i) subunit alpha-1 (Homo sapiens) (UniProt P63096); assay: qHTS Assay for Inhibitors of RGS12 GoLoco Motif Activity (Green Fluorophore) (AID 879); settings: Galphai1/FITC-RGS12 GoLoco peptide, fluorescence polarization; series mostly up to 57.1 µM;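 further: negative values mean loss of peptide binding seen as reduced polarization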
Method in brief: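 A drop in FITC polarization marked displacement of the FITC-tagged RGS12 GoLoco peptide (10 nM) from Gαi1 (50 nM). Compounds were incubated 10 min at room temperature in Tris pH 7.5 buffer containing 150 mM NaCl, 0.1 mM GDP and 0.05% NP40; unlabeled peptide titration served as control.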

[5] = target: Cytochrome P450 2C19 (Homo sapiens) (UniProt P33261); assay: qHTS Assay for Inhibitors and Substrates of Cytochrome P450 2C19 (AID 899); settings: recombinant CYP2C19, luciferin-H EGE luminescence; series mostly up to 11.4 µM; further: nearly all actives have a fitted effect of over 60% in size
Method in brief: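 5nM enzyme + 10uM Luciferin-H EGE (=KM), 50mM KPO4; cpd pin-transferred, 10 min 37C; NADPH regen, 60 min 37C; stopped w/ luciferin detection reagent, 20 min; luminescence. Normalized to 57uM ketoconazole (AC100).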

[6] = qHTS Assay for Identification of Small Molecule Agonists for Thrombopoietin (TPO) Signaling Pathway (AID 917); settings: TPO signaling pathway reporter cells, agonist qHTS, stimulated with TPO at its EC50; series mostly up to 38.5 µM
Method in brief: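 Stimulation at the TPO EC50 (26 pM final) was used to detect activators. Ba/F3 mouse cells bearing human TPO receptor and a luciferase reporter under the Glycoprotein IIb promoter were exposed to compounds for 24 hrs at 37 C.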

[7] = target: Pyruvate kinase (Leishmania mexicana) (UniProt Q27686); assay: qHTS Validation Assay for Inhibitors of Leishmania Mexicana Pyruvate Kinase (AID 945); settings: purified L. mexicana pyruvate kinase, enzyme activity, E451W mutant enzyme; series mostly up to 57.5 µM
Method in brief: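 Luminescent ATP detection (PKLight) after a 1 h room-temperature reaction of 0.2 nM LmPYK E451W mutant with 0.5 mM PEP and 0.1 mM ADP at pH 7.2. Activity is normalized to DMSO-only control wells.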

[8] = target: Pyruvate kinase PKM (Homo sapiens) (UniProt P14618); assay: qHTS Assay for Activators of Human Muscle Pyruvate Kinase (AID 954; active means well fitted curve in the direction sought with a large enough effect, not every such curve was filed as active); settings: purified human muscle pyruvate kinase, luciferase-coupled luminescence, 1 h; series mostly up to 57.5 µM
Method in brief: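 Screening used highly purified human pyruvate kinase M2 under submaximal activity, with PEP at its Km and ADP below Km. After an hour at room temperature, ATP was read by luciferase luminescence.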

[9] = target: Alpha-galactosidase A (Homo sapiens) (UniProt P06280); assay: Counterscreen for Glucocerebrosidase Inhibitors: qHTS Assay for Human alpha-Galactosidase at pH 4.5 (AID 992); settings: purified enzyme, fluorogenic substrate; series mostly up to 76.9 µM
Method in brief: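 Each compound is preincubated briefly with 2 nM enzyme before substrate addition (80 uM); plates then sit 20 min at ambient temperature, are quenched with 1M NaOH/1M glycine, and read fluorometrically.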

[10] = target: alpha-glucosidase (Oryza sativa, rice) (UniProt Q653V4); assay: Counterscreen for Glucocerebrosidase Inhibitors: qHTS Assay for Rice alpha-Glucosidase at pH 5.0 (AID 997); settings: rice alpha-glucosidase enzyme activity; series mostly up to 76.9 µM
Method in brief: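 Endpoint fluorogenic assay at pH 5.0: compounds (0.7 nM to 77 uM) titrated against 4 nM rice enzyme and 400 uM 4-MU-alpha-glucoside for 20 min at room temperature; NaOH/glycine stop, read ex 365/em 440 nm, Hill-fitted AC50.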

[11] = Stat Signaling Pathway (AID 446; active means well fitted curve in either direction with a large enough effect, not every such curve was filed as active;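 further: ME-180 cervical cancer cells given 40 pM IL-6 alongside compound; SIE-controlled beta-lactamase reporter measured as 460/530 nm FRET emission ratio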); settings: ME-180 SIE beta-lactamase reporter, IL-6 stimulated, 5 h; at 7.69 µM (top of the series) unless noted
Method in brief: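 Overnight-plated ME-180 cells bearing a STAT Inducible Element beta-lactamase reporter; 5 h co-exposure to compound and 40 pM IL-6; values normalized to 300 pM IL-6 and 125 nM JAK inhibitor controls.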

[12] = target: Glucocorticoid receptor (Homo sapiens) (UniProt P04150); assay: GR-GFP Redistribution (AID 450;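 active means compounds whose dose series gives a full or clear partial fitted curve of increased nuclear translocation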; further: potency means the concentration at half of the fitted maximal effect); settings: U2OS GR-GFP nuclear translocation, laser cytometry, 2 h
[13] = target: Glucocorticoid receptor (Homo sapiens) (UniProt P04150); assay: GR-EFC Redistribution (AID 451; calls by dose curve; further: potency means the concentration at half of the fitted maximal effect); settings: CHO-K1 GR-EFC translocation, beta-gal luminescence, 2 h
Method in brief: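 Translocation of GR-ED fusion to nuclear EA restores b-gal, read by luminescence after 1 h room-temperature detection. Engineered CHO-K1 biosensor cells, 1,000/well, exposed 2 h at 37 C to titrations up to 46 uM final.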

[14] = target: 3',5'-cyclic-AMP phosphodiesterase 4B (Homo sapiens) (UniProt Q07343); assay: qHTS Assay for Inhibitors of PDE-IV (AID 607; active means well fitted activation curve with a large enough effect in the main read-out, with a control signal flat, not every such curve was filed as active); settings: HEK293 ACTOne CNG channel cells, membrane potential fluorescence; series mostly up to 22.9 µM
Method in brief: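 Live HEK293 cells with a modified cyclic nucleotide-gated (CNG) channel report intracellular cAMP via membrane-potential dye fluorescence (ex 535/em 590 nm). Endogenous PDE-IV was targeted. Compounds were tested at up to 22.9 uM final; RO 20-1724 100 uM served as control.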

[15] = target: Cytochrome P450 3A4 (Homo sapiens) (UniProt P08684); assay: qHTS Assay for Inhibitors and Substrates of Cytochrome P450 3A4 (AID 884); settings: recombinant CYP3A4, Luciferin-PPXE luminescence; series mostly up to 57.1 µM; further: potency means the concentration at half of the fitted maximal effect; nearly all actives have a fitted effect of over 50% in size
Method in brief: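 Luminescent readout of luciferin produced by CYP3A4 (20 nM) dealkylation of Luciferin-PPXE, 25 uM (its KM). NADPH-driven reaction ran 60 min at RT after 10 min compound preincubation; data scaled to 57 uM ketoconazole as 100% inhibition.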

[16] = target: Cytochrome P450 3A4 (Homo sapiens) (UniProt P08684); assay: qHTS Assay for Activators of Cytochrome P450 3A4 (AID 885); settings: recombinant CYP3A4, Luciferin-PPXE luminescence, 60 min; series mostly up to 11.4 µM; further: nearly all actives have a fitted effect of over 65% in size
Method in brief: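 Using 20nM recombinant human CYP3A4 in potassium phosphate (200mM), substrate Luciferin-PPXE at 25uM, luminescent luciferin detection followed a 60-min RT NADPH reaction; data scaled to 57 uM ketoconazole.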

[17] = qHTS Assay for Identification of Small Molecule Agonists for Hypoxia Response Element Signaling Pathway (AID 914; active means well fitted activation curve with a large enough effect in the signal ratio, with a control signal flat, not every such curve was filed as active; the % refers to the signal ratio; further: potency means the concentration at half of the fitted maximal effect); settings: ME-180 (cervical carcinoma) HRE-bla reporter, beta-lactamase ratio, CoCl2, 17 h; activation: stronger effect = higher value
Method in brief: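 HRE-bla ME-180 cells, overnight plating in Opti-MEM with 0.5% dialyzed FBS; cpd titration + EC50 CoCl2, 17 h, 37 degrees Celsius; CCF4 2.5 h RT; 460/530 nm ratio; AC50.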

Chain of Cytochrome P450 1A2 (Homo sapiens) (P05177 whole entry, looked up): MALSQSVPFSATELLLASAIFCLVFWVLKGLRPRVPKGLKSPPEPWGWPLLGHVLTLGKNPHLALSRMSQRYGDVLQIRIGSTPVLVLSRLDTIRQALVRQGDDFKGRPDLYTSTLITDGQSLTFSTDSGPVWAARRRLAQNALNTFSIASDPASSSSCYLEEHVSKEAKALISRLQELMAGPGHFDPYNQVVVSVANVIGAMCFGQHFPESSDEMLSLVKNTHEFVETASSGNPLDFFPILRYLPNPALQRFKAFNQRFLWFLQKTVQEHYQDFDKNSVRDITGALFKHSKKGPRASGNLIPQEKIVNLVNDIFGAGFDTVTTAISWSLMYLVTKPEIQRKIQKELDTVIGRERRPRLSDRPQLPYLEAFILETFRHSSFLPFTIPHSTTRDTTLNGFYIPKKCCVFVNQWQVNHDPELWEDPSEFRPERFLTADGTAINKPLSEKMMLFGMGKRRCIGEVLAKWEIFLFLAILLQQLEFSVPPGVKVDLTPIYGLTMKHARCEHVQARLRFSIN
Chain of Glucocorticoid receptor (Homo sapiens) (P04150 whole entry, looked up, the tested form may be a part): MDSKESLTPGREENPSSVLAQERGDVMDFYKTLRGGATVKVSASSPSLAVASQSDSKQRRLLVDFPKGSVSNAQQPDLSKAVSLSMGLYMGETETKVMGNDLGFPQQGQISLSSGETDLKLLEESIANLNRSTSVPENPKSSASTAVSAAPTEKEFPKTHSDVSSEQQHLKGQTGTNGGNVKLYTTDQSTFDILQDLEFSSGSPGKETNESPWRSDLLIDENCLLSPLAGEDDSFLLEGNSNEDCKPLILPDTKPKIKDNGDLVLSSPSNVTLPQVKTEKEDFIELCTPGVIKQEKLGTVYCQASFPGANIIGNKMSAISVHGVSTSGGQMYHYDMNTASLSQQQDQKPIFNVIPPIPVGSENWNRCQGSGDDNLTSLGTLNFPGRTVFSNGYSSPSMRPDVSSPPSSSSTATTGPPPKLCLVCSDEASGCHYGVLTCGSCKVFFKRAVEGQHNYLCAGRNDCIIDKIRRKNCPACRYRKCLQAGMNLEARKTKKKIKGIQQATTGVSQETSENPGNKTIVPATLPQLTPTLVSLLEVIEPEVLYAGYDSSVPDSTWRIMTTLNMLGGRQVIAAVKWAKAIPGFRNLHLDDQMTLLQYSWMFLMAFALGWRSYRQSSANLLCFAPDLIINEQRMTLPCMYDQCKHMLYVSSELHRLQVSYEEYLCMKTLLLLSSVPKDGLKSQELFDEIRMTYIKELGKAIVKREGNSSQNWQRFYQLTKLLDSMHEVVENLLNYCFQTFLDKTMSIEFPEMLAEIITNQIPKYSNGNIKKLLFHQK
Chain of Lysosomal acid glucosylceramidase (Homo sapiens) (P04062 whole entry, looked up): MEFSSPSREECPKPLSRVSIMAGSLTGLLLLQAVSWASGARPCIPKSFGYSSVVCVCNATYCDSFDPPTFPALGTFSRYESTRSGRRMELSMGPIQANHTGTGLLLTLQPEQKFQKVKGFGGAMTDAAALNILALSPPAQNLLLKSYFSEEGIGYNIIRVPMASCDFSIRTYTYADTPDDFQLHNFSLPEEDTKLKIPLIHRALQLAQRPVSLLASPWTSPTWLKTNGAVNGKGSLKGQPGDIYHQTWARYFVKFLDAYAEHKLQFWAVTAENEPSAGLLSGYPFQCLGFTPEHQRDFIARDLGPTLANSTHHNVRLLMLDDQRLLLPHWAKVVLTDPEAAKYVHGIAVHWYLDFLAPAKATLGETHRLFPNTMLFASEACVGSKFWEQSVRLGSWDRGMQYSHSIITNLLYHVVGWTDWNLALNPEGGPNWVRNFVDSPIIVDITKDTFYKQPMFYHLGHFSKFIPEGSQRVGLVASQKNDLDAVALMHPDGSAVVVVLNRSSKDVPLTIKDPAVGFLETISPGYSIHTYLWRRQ
Chain of Guanine nucleotide-binding protein G(i) subunit alpha-1 (Homo sapiens) (P63096 whole entry, looked up): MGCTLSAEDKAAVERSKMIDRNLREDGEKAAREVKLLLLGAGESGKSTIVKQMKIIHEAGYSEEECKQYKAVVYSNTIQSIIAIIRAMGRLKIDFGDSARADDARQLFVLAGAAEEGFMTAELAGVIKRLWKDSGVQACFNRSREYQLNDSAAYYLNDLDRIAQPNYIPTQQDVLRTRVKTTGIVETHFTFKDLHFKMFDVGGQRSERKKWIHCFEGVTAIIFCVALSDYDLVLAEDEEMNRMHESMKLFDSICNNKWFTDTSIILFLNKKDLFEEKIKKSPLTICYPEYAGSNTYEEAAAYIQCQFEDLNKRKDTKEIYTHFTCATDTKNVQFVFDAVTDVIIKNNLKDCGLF
Chain of Alpha-galactosidase A (Homo sapiens) (P06280 whole entry, looked up): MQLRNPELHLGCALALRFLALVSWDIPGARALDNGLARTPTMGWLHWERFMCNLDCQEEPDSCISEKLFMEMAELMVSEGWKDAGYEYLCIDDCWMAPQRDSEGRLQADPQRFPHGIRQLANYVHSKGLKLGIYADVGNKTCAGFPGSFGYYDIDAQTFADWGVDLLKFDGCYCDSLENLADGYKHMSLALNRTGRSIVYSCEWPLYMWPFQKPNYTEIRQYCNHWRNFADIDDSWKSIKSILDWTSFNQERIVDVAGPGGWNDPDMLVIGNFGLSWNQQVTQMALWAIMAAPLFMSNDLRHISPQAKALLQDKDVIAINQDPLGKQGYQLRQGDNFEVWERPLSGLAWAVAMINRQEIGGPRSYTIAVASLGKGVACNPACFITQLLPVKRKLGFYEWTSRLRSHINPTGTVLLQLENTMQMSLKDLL
Chain of Cytochrome P450 3A4 (Homo sapiens) (P08684 whole entry, looked up): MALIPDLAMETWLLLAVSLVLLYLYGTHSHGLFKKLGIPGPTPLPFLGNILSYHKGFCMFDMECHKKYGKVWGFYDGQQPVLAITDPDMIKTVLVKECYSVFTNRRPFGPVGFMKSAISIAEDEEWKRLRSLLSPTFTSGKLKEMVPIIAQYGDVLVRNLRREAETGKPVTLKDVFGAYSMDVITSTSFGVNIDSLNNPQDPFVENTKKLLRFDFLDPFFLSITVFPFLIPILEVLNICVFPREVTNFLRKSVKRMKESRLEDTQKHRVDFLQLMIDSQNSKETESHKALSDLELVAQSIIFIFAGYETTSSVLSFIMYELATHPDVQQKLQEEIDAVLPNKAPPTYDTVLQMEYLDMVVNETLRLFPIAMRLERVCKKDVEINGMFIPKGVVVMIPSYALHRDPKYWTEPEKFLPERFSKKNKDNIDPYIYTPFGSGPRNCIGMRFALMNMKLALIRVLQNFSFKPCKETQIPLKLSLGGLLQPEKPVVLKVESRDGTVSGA
Chain of Pyruvate kinase PKM (Homo sapiens) (P14618 whole entry, looked up): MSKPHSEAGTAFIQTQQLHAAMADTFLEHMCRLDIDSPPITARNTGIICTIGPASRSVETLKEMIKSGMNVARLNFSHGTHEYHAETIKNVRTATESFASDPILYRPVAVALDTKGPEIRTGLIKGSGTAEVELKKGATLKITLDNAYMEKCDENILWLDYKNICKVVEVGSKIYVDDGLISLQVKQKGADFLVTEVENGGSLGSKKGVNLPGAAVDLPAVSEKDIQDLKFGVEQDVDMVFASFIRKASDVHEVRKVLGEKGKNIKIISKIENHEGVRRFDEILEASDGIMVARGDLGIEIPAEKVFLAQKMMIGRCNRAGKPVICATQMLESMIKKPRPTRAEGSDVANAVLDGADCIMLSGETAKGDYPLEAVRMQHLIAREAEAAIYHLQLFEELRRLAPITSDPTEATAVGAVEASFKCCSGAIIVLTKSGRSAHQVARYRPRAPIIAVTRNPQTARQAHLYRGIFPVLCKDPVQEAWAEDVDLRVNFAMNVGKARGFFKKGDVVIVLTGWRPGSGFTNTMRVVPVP
Chain of 3',5'-cyclic-AMP phosphodiesterase 4B (Homo sapiens) (Q07343 whole entry, looked up): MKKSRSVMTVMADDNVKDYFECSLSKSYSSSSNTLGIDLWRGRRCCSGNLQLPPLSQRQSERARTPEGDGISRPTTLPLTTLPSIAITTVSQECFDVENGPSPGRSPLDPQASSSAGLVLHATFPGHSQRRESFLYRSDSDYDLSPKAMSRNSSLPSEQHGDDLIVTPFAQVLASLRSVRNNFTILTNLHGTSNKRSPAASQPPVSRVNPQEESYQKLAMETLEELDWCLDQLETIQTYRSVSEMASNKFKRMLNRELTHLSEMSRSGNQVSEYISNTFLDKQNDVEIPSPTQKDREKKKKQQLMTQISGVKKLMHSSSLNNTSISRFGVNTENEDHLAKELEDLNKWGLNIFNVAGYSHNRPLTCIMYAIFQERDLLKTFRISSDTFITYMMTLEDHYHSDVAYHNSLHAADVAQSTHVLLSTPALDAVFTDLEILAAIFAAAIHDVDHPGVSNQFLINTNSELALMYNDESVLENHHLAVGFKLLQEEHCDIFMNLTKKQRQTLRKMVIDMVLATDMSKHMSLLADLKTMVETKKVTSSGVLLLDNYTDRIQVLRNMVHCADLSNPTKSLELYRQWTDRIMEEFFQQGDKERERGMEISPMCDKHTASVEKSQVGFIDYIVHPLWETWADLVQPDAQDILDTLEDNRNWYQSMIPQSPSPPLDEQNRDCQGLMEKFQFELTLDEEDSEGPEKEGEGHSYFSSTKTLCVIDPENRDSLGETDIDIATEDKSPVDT
Chain of Pyruvate kinase (Leishmania mexicana) (Q27686 2-499 E452W): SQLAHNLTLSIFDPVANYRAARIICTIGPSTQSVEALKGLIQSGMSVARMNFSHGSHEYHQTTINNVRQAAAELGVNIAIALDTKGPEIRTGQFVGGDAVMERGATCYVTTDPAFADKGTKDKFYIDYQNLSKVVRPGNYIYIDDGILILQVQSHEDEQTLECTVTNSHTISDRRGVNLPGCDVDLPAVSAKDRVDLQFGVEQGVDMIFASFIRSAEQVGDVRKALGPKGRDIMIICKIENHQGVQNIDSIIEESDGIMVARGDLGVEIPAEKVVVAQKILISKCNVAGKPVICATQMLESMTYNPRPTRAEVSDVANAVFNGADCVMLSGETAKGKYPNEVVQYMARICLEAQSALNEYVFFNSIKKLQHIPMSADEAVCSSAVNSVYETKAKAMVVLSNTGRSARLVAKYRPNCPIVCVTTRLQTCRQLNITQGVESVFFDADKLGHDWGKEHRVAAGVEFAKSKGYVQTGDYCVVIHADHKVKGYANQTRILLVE

With CC[C@H]1C(=O)OC[C@H]1Cc1cncn1C the Potency [1] was greater than 11.4 µM, the Potency [2] was “inactive” and the Potency [3] was “inactive”. The outcome [4] was “inactive”, the Potency [5] was “inactive” and the outcome [6] was “inactive”. For the same compound, the outcome [7] was “inactive”, the outcome [8] was “inactive” and the outcome [9] was “inactive”. For the same compound, the Potency [10] was “inactive”.

Compound COC(=O)CC[C@@H](C)[C@@H]1CC[C@@H]2[C@@H]3CC[C@H]4C[C@@H](O)CC[C@@]4(C)[C@@H]3CC[C@]21C has a Potency [1] greater than 11.4 µM, an activity, negative = inhibition [11] of 23.8% and a Potency [12] greater than 46 µM. For the same compound, the Potency [13] was greater than 9.22 µM, the Potency [3] was “inactive” and the Potency [14] was “inactive”.

For O=c1c(-c2ccccc2)nc2cnc(N3CCNCC3)nc2n1Cc1ccc(F)cc1, the Potency [1] was greater than 11.4 µM, the Potency [2] was 20 µM (active) and the Potency [12] was greater than 9.22 µM. The Potency [13] was greater than 46 µM, the Potency [14] was “inactive” and the Potency [15] was 3.16 µM (active). For the same compound, the Potency [16] was “inactive” and the Potency [17] was 3.16 µM (active).
